Several values for one entry are separate records, joined by “and”; a condition that tells them apart may be missing. Equal entries are not always repeated. Inconclusive results are not listed. More than one record can exist for a structure, and the calls need not agree. Activity calls are given as the source filed them. Unless noted, calls come from the whole dose curve; as a rule, active = well fitted curve in the direction sought with a large enough effect in the repeat runs; inconclusive = weak or mixed curves; inactive = no such curve, though single readings can be large; an effect the other way counts as inactive or inconclusive.

This is an account of results in PubChem BioAssay (Tox21).

Experiment [1] is described as follows: Caspase-3/7 induction in HepG2 cells by small molecules, qHTS assay (AID 1346978). Note: nearly all actives have a fitted effect of over 15% in size. The gist of the method:
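Caspase-3/7 induction was measured by Caspase-Glo 3/7 luminescence (30 min, room temperature) after a 17 hr compound exposure of wild-type HepG2 cells seeded at 2,000 per well and pre-incubated 5 hr.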
For orientation: qHTS replaces the single test concentration by a dilution series.

The nature of experiment [2]: Caspase-3/7 induction in CHO-K1 cells by small molecules, qHTS cell viability counter screen (AID 1346979). Note: nearly all actives have a fitted effect of over 35% in size. Note: potency is the fitted concentration of half-maximal effect. The procedure, abridged:
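To flag cytotoxic compounds, treated CHO-K1 wild-type cells were given CellTiter-Fluor at 16hr and read fluorescently after 1hr at 37C; the caspase-3/7 luminescence was measured in these same wells.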

Experiment [3] is described as follows: Caspase-3/7 induction in CHO-K1 cells by small molecules, qHTS assay (AID 1346980). Note: nearly all actives have a fitted effect of over 15% in size. The gist of the method:
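Luminescent Caspase-Glo 3/7 read (30min, room temperature) quantified apoptosis induction. Cells were wild-type CHO-K1, treated with compound for 17hr at 37 C and 5% CO2.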

Experiment [4] is described as follows: Caspase-3/7 induction in HepG2 cells by small molecules, qHTS cell viability counter screen (AID 1346981). Note: nearly all actives have a fitted effect of over 30% in size. Note: potency is the fitted concentration of half-maximal effect. The procedure, abridged:
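Fluorescence read-out of live-cell protease activity (CellTiter-Fluor) after 1 hr with reagent. This was measured in the same wells as the caspase-3/7 luminescence, on HepG2 cells exposed to DMSO-dissolved compounds for 16 hr at 37 C.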

Experiment [5] has as its target Nuclear receptor subfamily 1 group I member 2 (Homo sapiens) (UniProt O75469). The experiment in a line: Human pregnane X receptor (PXR) small molecule agonists, qHTS assay (AID 1346982). Note: nearly all actives have a fitted effect of over 35% in size. Note: potency is the fitted concentration of half-maximal effect. The procedure, abridged:
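HepG2 PXR-Luc reporter line, 5% charcoal-stripped FBS; 5 hr pre-incubation, compound (DMSO) 24 hr at 37 C/5% CO2; ONE-Glo 30 min RT; luminescence read-out.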

The target of experiment [6] is Nuclear receptor subfamily 1 group I member 2 (Rattus norvegicus) (UniProt Q9R1A7). The experiment in a line: Rat pregnane X receptor (rPXR) activation by small molecules, qHTS assay (AID 1346983). Note: nearly all actives have a fitted effect of over 20% in size. The conditions noted are these: rPXR luciferase reporter cells, One-Glo luminescence, 24 h; max activation: stronger effect = higher value. The procedure, abridged: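 Luminescent readout (One-Glo luciferase, 30 min room temperature) followed 24 hr compound treatment at 37 C of rPXR cells plated 2,000 per well and preincubated 5hr; qHTS format with compounds delivered in DMSO.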

For experiment [7], the target named is Nuclear receptor subfamily 1 group I member 2 (Homo sapiens) (UniProt O75469). The experiment in a line: CYP3A4 induction through human pregnane X receptor (PXR) by small molecules, qHTS assay (AID 1346984). Note: nearly all actives have a fitted effect of over 40% in size. Note: potency is the fitted concentration of half-maximal effect. The procedure, abridged: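 HepG2-derived DPX-2 line carrying PXR plus a CYP3A4-promoter luciferase reporter; cells plated 5 hr, compound-exposed 24 hr at 37C. CYP3A4 activity probed with 3uM (final) Luciferin-IPA for 3hr, then luciferase read after One-Glo.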

Experiment [8] shares this target. The experiment in a line: Human pregnane X receptor (PXR) activation by small molecules, qHTS assay (AID 1346985). Note: nearly all actives have a fitted effect of over 40% in size. Note: potency is the fitted concentration of half-maximal effect. The procedure, abridged: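 DPX-2 cells (HepG2 co-transfected with a PXR response element and a CYP3A4-promoter luciferase construct) were seeded at 2,000 per well, rested 5 hr at 37C, then exposed to DMSO-dissolved compounds for 24 hr. Activation was read as luciferase luminescence.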

Experiment [9] addresses Acetylcholinesterase (Homo sapiens) (UniProt P22303). The experiment in a line: Acetylcholinesterase (AChE) small molecule antagonists: colormetric cell-based qHTS assay (AID 1347395; calls by dose curve; note: nearly all actives have a fitted effect of over 30% in size; note: potency is the fitted concentration of half-maximal effect). The procedure, abridged: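 Neuroblastoma line SH-SY5Y supplied the enzyme; cells were preincubated with compound for 30 min at 37 C and 5% CO2. Acetylthiocholine with DTNB was then added for 90 min at 37 C, and thiocholine was measured by colour.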

Experiment [10] has the same target. The experiment in a line: Acetylcholinesterase (AChE) small molecule antagonists: enzyme-based qHTS assay (AID 1347397; calls by dose curve; note: nearly all actives have a fitted effect of over 55% in size; note: potency is the fitted concentration of half-maximal effect). The conditions noted are these: Potency: AChE enzyme activity inhibition. The gist of the method: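 First, recombinant human AChE (50 mU/mL as dispensed) received test compound or DMSO. Second, plates stood 30 min at room temperature. Third, DTNB and acetylthiocholine were added, followed by 10 min at room temperature and colorimetric detection.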
% is set by controls: 0 for no effect and ±100 for the full control effect.

Chain of Nuclear receptor subfamily 1 group I member 2 (Rattus norvegicus) (Q9R1A7 whole entry, looked up): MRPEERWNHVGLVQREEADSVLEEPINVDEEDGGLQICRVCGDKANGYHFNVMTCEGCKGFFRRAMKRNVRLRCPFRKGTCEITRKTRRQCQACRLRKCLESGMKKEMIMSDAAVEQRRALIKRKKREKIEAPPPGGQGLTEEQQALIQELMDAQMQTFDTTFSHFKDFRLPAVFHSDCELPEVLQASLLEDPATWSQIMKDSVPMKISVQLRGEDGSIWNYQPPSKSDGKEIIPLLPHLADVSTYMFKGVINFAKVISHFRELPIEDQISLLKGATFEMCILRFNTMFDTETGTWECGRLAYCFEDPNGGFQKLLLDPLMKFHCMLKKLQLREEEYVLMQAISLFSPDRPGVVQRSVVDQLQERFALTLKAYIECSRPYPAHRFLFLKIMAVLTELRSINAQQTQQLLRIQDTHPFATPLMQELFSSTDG
Chain of Acetylcholinesterase (Homo sapiens) (P22303 whole entry, looked up): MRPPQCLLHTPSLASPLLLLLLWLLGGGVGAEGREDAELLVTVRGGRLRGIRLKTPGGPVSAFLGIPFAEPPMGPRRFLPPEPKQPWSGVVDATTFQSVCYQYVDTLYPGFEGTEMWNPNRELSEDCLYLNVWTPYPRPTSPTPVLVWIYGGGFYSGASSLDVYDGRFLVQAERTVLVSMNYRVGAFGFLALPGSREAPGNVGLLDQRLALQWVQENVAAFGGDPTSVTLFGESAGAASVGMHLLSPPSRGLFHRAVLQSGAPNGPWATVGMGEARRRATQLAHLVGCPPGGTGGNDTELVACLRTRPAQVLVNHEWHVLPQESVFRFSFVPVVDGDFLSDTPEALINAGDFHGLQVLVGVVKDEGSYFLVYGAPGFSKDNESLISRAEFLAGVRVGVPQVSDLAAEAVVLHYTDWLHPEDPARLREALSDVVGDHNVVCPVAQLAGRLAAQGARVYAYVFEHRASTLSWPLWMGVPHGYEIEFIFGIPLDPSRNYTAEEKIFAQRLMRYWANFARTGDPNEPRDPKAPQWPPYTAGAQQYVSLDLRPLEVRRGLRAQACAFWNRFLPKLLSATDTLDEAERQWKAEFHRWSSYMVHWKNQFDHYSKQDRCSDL
Chain of Nuclear receptor subfamily 1 group I member 2 (Homo sapiens) (O75469 whole entry, looked up): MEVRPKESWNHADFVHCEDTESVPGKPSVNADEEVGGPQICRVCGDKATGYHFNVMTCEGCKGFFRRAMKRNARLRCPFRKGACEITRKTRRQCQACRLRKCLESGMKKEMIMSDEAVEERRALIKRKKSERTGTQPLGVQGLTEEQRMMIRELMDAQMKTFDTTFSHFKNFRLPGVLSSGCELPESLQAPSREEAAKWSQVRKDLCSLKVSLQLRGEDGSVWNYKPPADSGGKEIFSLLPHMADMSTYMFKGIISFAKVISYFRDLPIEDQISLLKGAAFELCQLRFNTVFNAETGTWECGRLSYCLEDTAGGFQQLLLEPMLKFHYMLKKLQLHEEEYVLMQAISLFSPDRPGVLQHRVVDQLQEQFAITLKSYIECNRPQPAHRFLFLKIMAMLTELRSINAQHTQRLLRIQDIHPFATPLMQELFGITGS

On to `C[C@]12CC[C@H](O)CC1=CC[C@@H]1[C@@H]2CC[C@]2(C)C(=O)CC[C@@H]12`, for which the compound was classed as inactive in [1] and in experiment [3]. The Potency result in [2], in [4], in [7], in experiment [8], in [9] and in experiment [10] was “inactive” each time. Besides, the Potency in [5] is 54.5 µM (active) and 48.6 µM (active) and inactive. For the same compound, the max activation in experiment [6] was -3.38% (inactive).
Consider `O=P1(NCCCl)OCCCN1CCCl` (stereo not given), for which the compound was classed as inactive in experiment [1] and in experiment [3]. Further, the Potency entry in experiment [2] and in [4] was “inactive” in each case.
Regarding `Oc1c(Br)cc(Br)cc1Br`, the compound was called inactive in experiment [1] and in [3]. The Potency result in experiment [2], in experiment [4], in [7], in [8], in [9] and in [10] was “inactive” in each case. The Potency in [5] was 68.7 µM (active) and 61.1 µM (active) and inactive. Further, the max activation in [6] is -2.81% (inactive).
For `Cc1cc(O)ccc1Cl`, the compound was called inactive in experiment [1] and in experiment [3]. Further, the Potency result in experiment [2], in [4], in experiment [5], in experiment [7], in experiment [8] and in experiment [9] was “inactive” in each case. In addition, in experiment [10], the Potency entry was “inactive”. Further, the max activation in experiment [6] was -2.1% (inactive).
Take `COP(=S)(OC)SCN1C(=O)c2ccccc2C1=O`: the compound was called inactive in [1] and in experiment [3]. The Potency entry in experiment [2], in [4], in experiment [5], in experiment [7], in [8] and in [10] was “inactive” each time. For the same compound, the max activation in [6] is -1.79% (inactive). Moreover, the Potency in experiment [9] was 71.5 µM (active) and 39.9 µM (active).
Turning to `CNC(=O)Oc1cccc2ccccc12`, the compound was called inactive in experiment [1] and in [3]. Further, the Potency entry in experiment [2], in experiment [4] and in [8] was “inactive” each time. For the same compound, the Potency in experiment [5] is 68 µM (active) and inactive; in experiment [7] it was 3.16 µM (active); in experiment [9], 2.22 µM (active) and inactive. Further, in experiment [6], the max activation was -0.0164% (inactive).
`CNCC(O)c1ccc(O)cc1` (stereo not given): the call in experiment [1] and in experiment [3] was inactive. The Potency result in [2], in [4], in experiment [5], in experiment [7], in experiment [8] and in experiment [9] was “inactive” each time. Further, the Potency result in experiment [10] is “inactive”. Moreover, the max activation in experiment [6] is -2.53% (inactive).
For `OC[C@@H](O)[C@H]1O[C@@H]2O[C@H](C(Cl)(Cl)Cl)O[C@@H]2[C@H]1O`, the outcome in experiment [1] and in [3] was inactive. In addition, the Potency entry in [2], in experiment [4], in experiment [5], in [7], in experiment [8] and in experiment [9] was “inactive” in each case. The Potency entry in experiment [10] is “inactive”. Also, the max activation in experiment [6] is -1.13% (inactive).
Take `CNC(=O)O/N=C/C(C)(C)S(C)(=O)=O`: the result in experiment [1] and in experiment [3] was inactive. Besides, the Potency result in experiment [2], in experiment [4] and in [5] was “inactive” throughout.
For `Cc1cccc(N)c1C`, the compound was called inactive in experiment [1] and in experiment [3]. In addition, the Potency result in experiment [2], in experiment [4], in [9] and in [10] was “inactive” throughout. In experiment [5], the Potency was 61.1 µM (active).
As for `O=C(O)COc1ccccc1`, the compound was called inactive in experiment [1] and in [3]. Besides, the Potency result in experiment [2], in experiment [4], in experiment [5], in [7], in [8] and in [9] was “inactive” in each case. In addition, the Potency entry in experiment [10] is “inactive”. Further, the max activation in experiment [6] is -1.4% (inactive).
For `Nc1ccc(N)cc1`, the compound was classed as inactive in experiment [1] and in [3]. Besides, the Potency in experiment [2] is 48.8 µM (active) and 54.5 µM (active); in experiment [4], 54.5 µM (active) and inactive; in experiment [5], 54.5 µM (active) [middle of 4 runs]; in experiment [8], 25.1 µM (active).
In the case of `COP(=S)(OC)Oc1ccc(SC)c(C)c1`, the result in experiment [1] and in experiment [3] was inactive. For the same compound, the Potency entry in experiment [2], in experiment [4], in experiment [7], in experiment [8], in experiment [9] and in experiment [10] was “inactive” in each case. The Potency in experiment [5] is 60.4 µM (active) and 37.6 µM (active). Moreover, the max activation in [6] was 1.15% (inactive).
With `C[C@H]1C(=O)O[C@@H]2CCN3CC=C(COC(=O)[C@](C)(O)[C@]1(C)O)[C@H]23`, the result in [1] and in [3] was inactive. Also, the Potency result in [2], in experiment [4], in experiment [5], in [7], in experiment [8] and in experiment [9] was “inactive” each time. In addition, in experiment [10], the Potency result was “inactive”. The max activation in experiment [6] was -2.06% (inactive).
As for `CCOP(=S)(OCC)Oc1ccc([N+](=O)[O-])cc1`, the call in experiment [1] and in experiment [3] was inactive. The Potency entry in [2] and in experiment [4] was “inactive” each time. For the same compound, the Potency in experiment [5] was 49.2 µM (active); in experiment [9], 64.1 µM (active) and 13.8 µM (active); in [10], 24.5 µM (active).
For `Cc1ccc(N)cc1`, the outcome in experiment [1] and in [3] was inactive. Besides, the Potency result in [2] and in [4] was “inactive” throughout. In addition, the Potency in experiment [5] was 4.35 µM (active) and 29.6 µM (active) and 27.3 µM (active).
In the case of `COc1cc(-c2ccc(N)c(OC)c2)ccc1N`, the result in [1] and in experiment [3] was inactive. For the same compound, the Potency entry in experiment [2] was “inactive and 58.3 µM (active)”; in [4], “inactive and 46.3 µM (active)”.
In the case of `O=S(=O)(O)OOS(=O)(=O)O`, the compound was called inactive in experiment [1] and in [3]. The Potency result in experiment [2], in experiment [4], in [5], in [9] and in [10] was “inactive” each time.
For `C=CCN=C=S`, the result in experiment [1] and in experiment [3] was inactive. The Potency result in experiment [2], in experiment [4], in experiment [7], in experiment [8], in experiment [9] and in [10] was “inactive” throughout. For the same compound, the Potency in experiment [5] is 55.7 µM (active) and inactive. Besides, the max activation in [6] is 0.185% (inactive).
Take `NNc1ccccc1`: the compound was called inactive in experiment [1] and in [3]. In addition, the Potency result in [2], in experiment [4] and in experiment [8] was “inactive” in each case. The Potency in [5] is 61 µM (active) and inactive. Besides, in experiment [6], the max activation was -1.33% (inactive).
Consider `OCCCCO`, for which the call in experiment [1] and in experiment [3] was inactive. The Potency result in [2] and in experiment [4] was “inactive” in each case.
